Results filed as inconclusive are left out. Active and inactive are the calls of the source. Calls come from the whole dose curve; as a rule, active = well fitted curve in the direction sought with a large enough effect; inconclusive = small, poorly fitted or top-dose-only effect, or another doubt; inactive = no such curve, though single readings can be large; an effect the other way counts as inactive or inconclusive.
What was measured:
HaCat [1] = test: Cytotoxic Profiling of Annotated Libraries Using Quantitative High-Throughput Screening (AID 1296008); settings: Five cell lines viability, CellTiter-Glo ATP luminescence, 48-72 h; max response: active compounds read low; note: nearly all actives have a fitted effect of over 60% in size; note: potency is the fitted concentration of half-maximal effect; for max response: % is set by controls: 0 for no effect and ±100 for the full control effect
Summary of the method: (§1)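 Compounds were pin-transferred onto cells and incubated 48 or 72 hr at 37 degree Celsius, 95% humidity. CellTiter-Glo was added, plates sat 10 min at room temperature, then ATP-coupled luminescence was imaged as the viability read-out.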

KB-3-1 = test: as above; settings: Five cell lines viability, CellTiter-Glo ATP luminescence, 48-72 h; max response: active compounds read low
Summary of the method: as §1

NIH3T3 = test: as above; settings: Five cell lines viability, CellTiter-Glo ATP luminescence, 48-72 h; max response: active compounds read low
Summary of the method: as §1

C33A = test: Primary qHTS to identify gynecologic anti-cancer compounds using libraries of approved drugs and bioactive compounds (AID 1345084); settings: Gynecologic cancer cell panel viability, ATPlite luminescence, 48 h; series mostly up to 57.5 µM; note: nearly all actives have a fitted effect of over 55% in size; note: potency is the fitted concentration of half-maximal effect
Summary of the method: (§2)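 Measured: luminescence after ATPlite addition (15 min, RT). Exposure: 48 h, 37 C, 5% CO2.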

CASKI = test: as above; settings: Gynecologic cancer cell panel viability, ATPlite luminescence, 48 h; series mostly up to 57.5 µM
Summary of the method: as §2

HeLa = test: as above; settings: Gynecologic cancer cell panel viability, ATPlite luminescence, 48 h; series mostly up to 57.5 µM
Summary of the method: as §2

Hek293T = test: as above; settings: Gynecologic cancer cell panel viability, ATPlite luminescence, 48 h, control line for the selectivity index; series mostly up to 57.5 µM
Summary of the method: as §2

JEG-3 = test: as above; settings: Gynecologic cancer cell panel viability, ATPlite luminescence, 48 h; series mostly up to 57.5 µM
Summary of the method: as §2

PA-1 = test: as above; settings: Gynecologic cancer cell panel viability, ATPlite luminescence, 48 h; series mostly up to 57.5 µM
Summary of the method: as §2

Es-2 = test: as above; settings: Gynecologic cancer cell panel viability, ATPlite luminescence, 48 h; series mostly up to 57.5 µM
Summary of the method: as §2

OV90 = test: as above; settings: Gynecologic cancer cell panel viability, ATPlite luminescence, 48 h; series mostly up to 57.5 µM
Summary of the method: as §2

SKOV3 = test: as above; settings: Gynecologic cancer cell panel viability, ATPlite luminescence, 48 h; series mostly up to 57.5 µM
Summary of the method: as §2

CAOV3 = test: as above; settings: Gynecologic cancer cell panel viability, ATPlite luminescence, 48 h; series mostly up to 57.5 µM
Summary of the method: as §2

HACAT [2] = test: qHTS assay to identify novel small-molecules to repurpose for Merkel cell carcinoma treatment (AID 1296009); settings: MCC and control cell lines, CellTiter-Glo viability, 72 h; at 44.8 µM (top of the series) unless noted; note: nearly all actives have a fitted effect of over 60% in size
Summary of the method: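 qHTS format: cells treated with library compounds in DMSO across 8 (NPC) or 11 (MIPE) concentrations. Readout after 72 hr at 37 degree celsius was CellTiter-Glo luminescence.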

COc1cc(F)c(F)c(Nc2ccc(I)cc2F)c1NS(=O)(=O)C1(CC(O)CO)CC1 (centres undefined)
active: Potency (HaCat [1]) 14.6 µM | Potency (NIH3T3) 5.17 µM
inactive: max response (KB-3-1) -14.8% | Potency (C33A) | Potency (CASKI) | Potency (HeLa) | Potency (Hek293T) | Potency (JEG-3) | Potency (PA-1)

O=C(NCc1ccccc1)c1ccc2c(=O)n(-c3cccc(C(F)(F)F)c3)c(=S)[nH]c2c1
inactive: max response (HaCat [1]) -51.3% | max response (KB-3-1) -9.36% | max response (NIH3T3) -30.9% | Potency (C33A) | Potency (CASKI) | Potency (Es-2) | Potency (HeLa) | Potency (Hek293T) | Potency (JEG-3) | Potency (OV90) | Potency (PA-1) | Potency (SKOV3)

COc1nc2ccc(Br)cc2cc1[C@@H](c1ccccc1)[C@@](O)(CCN(C)C)c1cccc2ccccc12
inactive: max response (HaCat [1]) -2.21% | max response (KB-3-1) -1.57% | Potency (C33A) | Potency (CAOV3) | Potency (CASKI) | Potency (Es-2) | Potency (HeLa) | Potency (JEG-3) | Potency (OV90) | Potency (PA-1) | Potency (SKOV3)
active: Potency (NIH3T3) 18.4 µM

C=C1C(=O)O[C@@H]2C[C@H](C)C3=CC(=O)[C@H](O)[C@@]3(C)C[C@H]12
inactive: max response (HaCat [1]) 1.47% | max response (KB-3-1) 7.17% | max response (NIH3T3) -23.3% | Potency (C33A) | Potency (CASKI) | Potency (Es-2) | Potency (HeLa) | Potency (Hek293T) | Potency (JEG-3) | Potency (OV90) | Potency (PA-1)

CC(C)c1ccc(-c2cc(=O)c3ccccc3o2)cc1
inactive: max response (HaCat [1]) -4.45% | max response (KB-3-1) -3.41% | max response (NIH3T3) -24.9% | Potency (CASKI)
active: Potency (C33A) 11.2 µM | Potency (JEG-3) 8.91 µM

O=C(NCCCCCCCCNC(=O)C(Cl)Cl)C(Cl)Cl
inactive: max response (HaCat [1]) -4.24% | max response (KB-3-1) -9.66% | max response (NIH3T3) -14.9% | Potency (C33A) | Potency (Es-2) | Potency (HeLa) | Potency (Hek293T) | Potency (JEG-3) | Potency (PA-1)

CC(C)(N)c1ncc(-c2ccc(OC(F)(F)F)cc2)[nH]1
inactive: max response (HaCat [1]) -18.6% | max response (KB-3-1) -11.1% | Potency (C33A) | Potency (CAOV3) | Potency (CASKI) | Potency (Es-2) | Potency (HeLa) | Potency (Hek293T) | Potency (JEG-3) | Potency (OV90) | Potency (PA-1)

COc1ccc([C@H]2OC[C@H]3O[C@@H](O[C@H]4[C@@H]2NC[C@@H]4O)[C@H](O)[C@H]3O)cc1
active: Potency (HaCat [1]) 2.55 µM | Potency (KB-3-1) 0.904 µM | Potency (NIH3T3) 1.14 µM | Potency (C33A) 7.08 µM | Potency (CAOV3) 2.82 µM | Potency (CASKI) 5.01 µM | Potency (Es-2) 4.47 µM | Potency (Hek293T) 3.16 µM | Potency (JEG-3) 5.01 µM | Potency (PA-1) 5.01 µM | Potency (SKOV3) 3.98 µM

C/C=C(\C)[C@@H]1C(C)=C[C@@H]2[C@H]([C@@H]1/C=C/C=C/C(=O)O)[C@@H](C)CC[C@@H]2O
inactive: outcome (HaCat [1]) | outcome (HACAT [2]) | Potency (C33A)
active: Potency (KB-3-1) 8.05 µM

COc1ccc(Cl)c(Nc2ncnc3cc(OCC4CCN(C)CC4)c(OC)cc23)c1
inactive: max response (KB-3-1) 2.68% | Potency (Es-2) | Potency (HeLa) | Potency (Hek293T) | Potency (JEG-3)
active: Potency (HaCat [1]) 4.11 µM | Potency (NIH3T3) 7.31 µM | Potency (CAOV3) 8.91 µM | Potency (SKOV3) 3.55 µM

CN(C)CCn1cc(-c2ccc(F)cc2)c(-n2cccc2)n1
inactive: max response (HaCat [1]) 4.28% | max response (KB-3-1) -2.07% | max response (NIH3T3) -6.89% | Potency (C33A) | Potency (CASKI) | Potency (Es-2) | Potency (HeLa) | Potency (Hek293T) | Potency (JEG-3) | Potency (OV90) | Potency (PA-1)

C=C(C(=O)O[C@H]1C/C(C)=C/CC/C(CO)=C/[C@H]2OC(=O)C(=C)[C@H]12)C(O)CO (some centres undefined)
inactive: outcome (HaCat [1]) | max response (KB-3-1) -10.8% | outcome (HACAT [2]) | Potency (C33A) | Potency (CAOV3) | Potency (CASKI) | Potency (HeLa) | Potency (Hek293T) | Potency (OV90) | Potency (PA-1) | Potency (SKOV3)

C=C1/C(=C/C=C2\CCC[C@]3(C)[C@@H]([C@H](C)CC[C@@H](O)C(C)(C)O)CC[C@@H]23)C[C@@H](O)C[C@@H]1O
inactive: max response (HaCat [1]) -0.344% | max response (KB-3-1) -22.3% | Potency (CASKI) | Potency (Es-2)
active: Potency (NIH3T3) 0.0146 µM

C=C1C(=O)O[C@@H]2/C=C(\C)CC/C=C(\C)CC[C@@H]12
inactive: outcome (HaCat [1]) | max response (KB-3-1) -12.1% | outcome (HACAT [2]) | Potency (C33A) | Potency (CAOV3) | Potency (CASKI) | Potency (Es-2) | Potency (HeLa) | Potency (Hek293T) | Potency (OV90) | Potency (SKOV3)

COc1cc(N2CCOCC2)ccc1NC(=O)c1csc(-c2cccnc2)n1
inactive: max response (HaCat [1]) -49.6% | max response (KB-3-1) 1.64% | Potency (C33A) | Potency (CASKI) | Potency (Es-2) | Potency (HeLa) | Potency (Hek293T) | Potency (JEG-3)
active: Potency (NIH3T3) 10.3 µM

COc1ccc(-c2csc(NC(=O)[C@H]3CCCCN3S(=O)(=O)c3ccc(C)cc3)n2)cc1
inactive: outcome (HaCat [1]) | max response (KB-3-1) -25.1% | outcome (HACAT [2]) | Potency (C33A) | Potency (CAOV3) | Potency (CASKI) | Potency (Es-2) | Potency (HeLa) | Potency (Hek293T) | Potency (JEG-3) | Potency (OV90) | Potency (PA-1) | Potency (SKOV3)

O=c1nc(-c2ccccn2)sc2ccccc12
inactive: outcome (HaCat [1]) | max response (KB-3-1) 3.79% | outcome (HACAT [2]) | Potency (C33A) | Potency (CAOV3) | Potency (CASKI) | Potency (Es-2) | Potency (HeLa) | Potency (Hek293T) | Potency (JEG-3) | Potency (OV90) | Potency (PA-1)

Cn1c(CO)c(-c2ccccc2)c2cc([N+](=O)[O-])ccc21
inactive: max response (HaCat [1]) -23.7% | max response (KB-3-1) -20.1% | max response (NIH3T3) -3.34% | Potency (C33A) | Potency (CASKI) | Potency (Es-2) | Potency (Hek293T) | Potency (JEG-3) | Potency (OV90) | Potency (PA-1)

CC[C@H]1OC(=O)[C@H](C)[C@@H](O[C@H]2C[C@@](C)(OC)[C@@H](O)[C@H](C)O2)[C@H](C)[C@@H](O[C@H]2O[C@H](C)C[C@H](N(C)C)[C@H]2O)[C@](C)(O)C[C@@H](C)C(=O)[C@H](C)[C@@H](O)[C@]1(C)O
inactive: outcome (HaCat [1]) | max response (KB-3-1) 8.4% | outcome (HACAT [2]) inactive [at 17.4 µM] | Potency (C33A) | Potency (CAOV3) | Potency (CASKI) | Potency (Es-2) | Potency (HeLa) | Potency (Hek293T) | Potency (JEG-3) | Potency (OV90) | Potency (PA-1) | Potency (SKOV3)
